Several values for one entry are separate records, joined by “and”; a condition that tells them apart may be missing. Equal entries are not always repeated. The panel holds about 79,000 compounds, 15% with a hit somewhere; the sample as a whole holds those more often. Unmarked numbers belong to inactive results. Activity calls are given as the source filed them. No stated cut-off is given here; in the data, active means growth inhibition above about 70%; inactive means the rest. Where a SMILES comes first, the peptide text is derived from it. [ ]: non-standard residue; d: D form. Nva = CCC[CH](N)C(=O)O
Tests used:
[1] = NCI Yeast Anticancer Drug Screen. Data for the rad50 strain (AID 155);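 further: 0% = growth of vehicle-only cultures of the same strain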; conditions: S. cerevisiae rad50 strain growth inhibition, stronger effect = higher value
Summary of the method: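 Yeast carrying a defined DNA repair defect were exposed to test compounds, and growth was compared with vehicle-treated controls to give percent inhibition.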

[2] = NCI Yeast Anticancer Drug Screen. Data for the sgs1 mgt1 strain (AID 161);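 further: 0% = growth of cultures given vehicle only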; conditions: S. cerevisiae sgs1 mgt1 strain, stronger effect = higher value
Summary of the method: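 Test agents were incubated with a DNA-repair-mutant yeast strain. Growth was then read and compared against vehicle-treated controls.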

[3] = NCI Yeast Anticancer Drug Screen. Data for the cln2 rad14 strain (AID 165);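 further: 0% = growth equal to vehicle treated cultures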; conditions: S. cerevisiae cln2 rad14 strain, stronger effect = higher value
Summary of the method: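 Each compound was tested on cln2 rad14 yeast. Inhibition of growth was calculated against vehicle-exposed controls.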

[4] = NCI Yeast Anticancer Drug Screen. Data for the bub3 strain (AID 167); conditions: S. cerevisiae bub3 mutant strain, stronger effect = higher value
Summary of the method: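 Compounds were applied to a genetically altered yeast strain carrying a cell-cycle control defect. Growth inhibition was scored against vehicle-treated controls.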

[5] = NCI Yeast Anticancer Drug Screen. Data for the mlh1 rad18 strain (AID 175); conditions: S. cerevisiae mlh1 rad18 strain growth inhibition, stronger effect = higher value
Summary of the method: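 Vehicle-treated cultures served as the reference for growth inhibition in a yeast strain carrying DNA damage repair alterations exposed to each compound.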

[6] = NCI Yeast Anticancer Drug Screen. Data for the mec2-1 strain (AID 157); conditions: S. cerevisiae mec2-1 strain, stronger effect = higher value
Summary of the method: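 Vehicle-treated cultures served as reference for growth inhibition of compound-exposed mec2-1 yeast.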

[7] = at 5.0 µM (retest, dose inferred, filed as 0.5)
[8] = at 50.0 µM (retest, dose inferred, filed as 5.0)

| SMILES | growth inhibition [1, 7] | growth inhibition [1, 8] | growth inhibition ([1]; at 50.0 µM) | growth inhibition [2, 7] | growth inhibition [2, 8] | growth inhibition ([2]; at 50.0 µM) | growth inhibition [3, 7] | growth inhibition [3, 8] | growth inhibition ([3]; at 50.0 µM) | growth inhibition [4, 7] | growth inhibition [4, 8] | growth inhibition ([4]; at 50.0 µM) | growth inhibition [5, 7] | growth inhibition [5, 8] | growth inhibition ([5]; at 50.0 µM) | growth inhibition [6, 7] | growth inhibition [6, 8] | growth inhibition ([6]; at 50.0 µM) |
| --- | --- | --- | --- | --- | --- | --- | --- | --- | --- | --- | --- | --- | --- | --- | --- | --- | --- | --- |
| C/C(=N\NC(=S)Nc1ccc(Cl)cc1)c1nc2ncccc2[nH]1 | 3% | 98% (active) | 89.8% (active) | 0% | 96% (active) | 85.2% (active) | -38% | 99% (active) | 87.9% (active) | -28% | 95% (active) | 90.1% (active) | -1% | 98% (active) | 85.4% (active) |  |  |  |
| ClC1=CC(Cl)=C2N=C(C(Cl)(Cl)Cl)N=C3N=C(C(Cl)(Cl)Cl)N=C1N32 |  |  |  | 44% | 85% (active) | 99.2% (active) | 12% | 57% | 99% (active) | 21% | 94% (active) | 99.3% (active) | 36% | 86% (active) | 99% (active) | 4% | 88% (active) | 99.5% (active) |
| CCCC(N)C(=O)NC(C(=O)O)C(C)C (stereo not given) (H-[Nva]-Val-OH; configuration not given here) |  |  |  | 1% | -5% | 17.1% | 1% | -5% | 86% (active) | 2% | -3% | 62% | -2% | -9% | 8.4% | -2% | -3% | 51.9% |
| O=P(OCCCl)(OCCCl)C(Nc1cccc2ccccc12)c1ccccc1 (stereo not given) | 7% | 86% (active) | 91% (active) | 5% | 86% (active) | 88.5% (active) | -1% | 86% (active) | 87.5% (active) | 1% | 87% (active) | 86.7% (active) |  |  |  |  |  |  |
| CCCCN(CCCC)C(=O)c1ccc(Cl)cc1Cl | 7% | 97% (active) | 98.5% (active) |  |  |  | 11% | 87% (active) | 96.2% (active) | 26% | 90% (active) | 96.5% (active) | 13% | 97% (active) | 98.3% (active) | 7% | 98% (active) | 97.7% (active) |
| CCCCCCCCCCCCCCCCN | 98% (active) | 97% (active) | 99% (active) | 99% (active) | 98% (active) | 99.2% (active) | 54% | 97% (active) | 98.8% (active) | 98% (active) | 98% (active) | 98.8% (active) | 98% (active) | 98% (active) | 98.7% (active) |  |  |  |
| O=C1OC(OC/C(Br)=C(/Br)COC2OC(=O)C(Cl)=C2Cl)C(Cl)=C1Cl (stereo not given) |  |  |  | 97% (active) | 100% (active) | 98.9% (active) | 71% (active) | 98% (active) | 97.3% (active) | 84% (active) | 99% (active) | 98.8% (active) | 97% (active) | 99% (active) | 98.7% (active) | 64% | 99% (active) | 99.4% (active) |
| CN1c2ccccc2Sc2c1n[nH]c2-c1ccccc1 | -1% | 64% |  | 0% | 79% (active) | 98.8% (active) | 2% | 68% | 98% (active) | -1% | 95% (active) | 99% (active) | -4% | 91% (active) | 98.8% (active) | -3% | 79% (active) | 96.1% (active) |
| N=C(N)SCc1ccc(Br)cc1 | -13% | -17% | -2.75% | -20% | -15% | -15.9% | -16% | -4% | 27.6% | -18% | 35% | 16.9% | -29% | 2% | 19.9% |  |  |  |
| CC1(Cc2ccccc2)CCCC(C=O)C1=O.[Cu+2] (stereo not given) |  |  |  | -4% | 98% (active) | 94.7% (active) | 0% | 92% (active) | -21.9% | -3% | 96% (active) | -3.85% | 0% | 99% (active) | 44.9% | 0% | 97% (active) | 31.5% |
| O=C1OC(C(O)CO)C(O)=C1O (stereo not given) |  |  | -17.1% and 7.7% and 12.5% |  |  | -4.15% and -7.6% and 14.5% |  |  | -0.75% and -1.55% and 7.15% |  |  | -1.7% and -0.25% and -0.3% |  |  | 1.6% and 8.75% and 6.45% |  |  | -25.8% and 0.65% and -15.2% |
